From PubChem BioAssay AID652104 (National Center for Advancing Translational Sciences (NCATS), 2013)
Out of some 410,000 compounds screened, about 7,200 (1.8%) were called active. Not shown: some 7% with an inconclusive outcome. The entries come from a sample that favours actives as a whole. Where a call stands in place of a potency, no number is given. A number with no mark means an inactive call. Calls follow the shape of the dose curve; as a rule, active = well fitted activation curve with a large enough effect; inconclusive = small, poorly fitted or top-dose-only effect, or another doubt; inactive = no such curve, though single readings can be large or run the other way.

Assay: qHTS of TDP-43 Inhibitors; also: nearly all actives have a fitted effect of over 50% in size
Conditions: TDP-43 expressing yeast growth rescue, BacTiter-Glo, 24 h; series mostly up to 46.1 µM
Method in brief: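 Growth rescue of TDP-43-toxic yeast measured as ATP luminescence (BacTiter-Glo). Cells grown to mid-log in raffinose, induced in galactose at OD600=0.02, exposed to compound 24 hr at 30 deg C.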
Potency is read from the fitted curve at half-maximal effect.

Structure (SMILES) | Potency | growth rescue (activation)
CCOc1ccccc1NC(=O)CN1CCN(S(=O)(=O)c2ccc(Br)cc2)CC1 |  | 0% [at 9.22 µM]
Brc1ccc(Nc2c3c(nc4ncnn24)CCC3)cc1 | 12.6 µM (active) | 
CCOC(=O)C1CCCN(CC(=O)Nc2cc(C)c3c(=O)oc4ccccc4c3n2)C1 (stereo unspecified) | inactive | 
O=C(O)c1ccc(NS(=O)(=O)c2cccc3nsnc23)cc1 | inactive | 
Nc1c(Cl)cc(-c2csc(N3CCCC3c3nc4cc(Cl)c(Cl)cc4n3CCOCCO)n2)cc1Cl (stereo unspecified) | inactive | 
COc1ccccc1CNc1nc2ccc(Cl)cc2n2cnnc12 | inactive | 
CCOc1ccc(/C=N/OCC(=O)NCc2cccs2)cc1 | 11.2 µM (active) | 
CN1c2ccc(C=O)c3c(C=O)ccc(c23)N(C)C1(C)C | inactive | 
Cc1cc(NC(=O)CSc2nccn2-c2ccc([N+](=O)[O-])cc2)no1 | inactive | 
CCc1ccccc1N1CC(c2nc3ccccc3n2CCCCOc2ccccc2)CC1=O (stereo unspecified) | inactive | 
CCOc1ccc(OCC)c(NS(=O)(=O)c2ccc3[nH]c(=O)ccc3c2)c1 | inactive | 
CN(C)c1ccnc2sc(C(=O)c3ccccc3)c(N)c12 | 6.31 µM (active) | 
CCc1nn(CCCC(=O)NCc2ccccc2OC)c(=O)c2cc3occc3n12 | inactive | 
CCNc1nc(-c2cc3ccccc3o2)cs1 | 14.1 µM (active) | 
O=C(CCOc1ccccc1)N(Cc1cccnc1)c1nc2ccc(Cl)cc2s1 | inactive | 
COc1cccc(Cn2c(SCc3ccc(C(=O)N4CCC(C)CC4)cc3)nc3ccncc32)c1 | inactive | 
C=CCNc1nc(C)nc(OC)n1 | inactive | 
CC(C)CC1C(=O)N(Cc2cn(Cc3ccco3)nn2)CCS(=O)(=O)N1Cc1ccc(-c2ccc(Cl)c(Cl)c2)cc1 (stereo unspecified) | inactive | 
CCN(C(=O)C1CCCN(c2nc(-c3ccc(OC)cc3)no2)C1)c1ccc(OC)cc1 (stereo unspecified) | 22.4 µM (active) | 
COc1ccc(NC(C)=O)cc1NC(=O)CN1CCN(c2ccc(F)cc2)CC1 | inactive | 
Cc1ccc(NC(=O)c2sc3nc(N)c(C#N)cc3c2N)cc1 | inactive | 
O=C(Cc1ccc(Cl)cc1)Nc1ccc2nn(-c3ccc(Cl)cc3)nc2c1 | inactive | 

Structure (SMILES) | Potency | growth rescue (activation)
COC(=O)c1ccccc1NC(=O)c1ccc(COc2ccccc2Cl)o1 | inactive | 
O=C(Nc1ccc(Br)cc1)c1cc2nc(-c3ccccc3)cc(-c3ccccc3)n2n1 | inactive | 
COc1ccc(CC(=O)NCCc2sc3nc(-c4ccc(OC)cc4)nn3c2C)cc1 | inactive | 
Cc1ccc(S(=O)(=O)N(Cc2nc(-c3ccc(Cl)cc3)no2)C2CCCCC2)cc1 | inactive | 
Cc1ccc(CN2CCCn3nc(C(=O)NCc4ccccc4Cl)cc3C2=O)cc1 | inactive | 
O=C(CSc1nnc(-c2cccs2)n1Cc1ccccc1)N1CCc2ccccc2C1 | inactive | 
CCOc1ccccc1Oc1cn[nH]c1-c1ccc(OC)cc1O | 22.4 µM (active) | 
COc1ccc(C(C(=O)NCc2ccccc2)n2c(=O)c(-c3ccccc3)nc3ccccc32)cc1 (stereo unspecified) | inactive | 
CCC1CCCCN1Cc1c(O)ccc2c(=O)c(Oc3ccccc3Cl)c(C(F)(F)F)oc12 (stereo unspecified) | inactive | 
CCCCOC(=O)/C(C#N)=C/c1ccc(-c2cccc(C(F)(F)F)c2)o1 | inactive | 
COc1cc(OC)cc(C(=O)Nc2cc3nn(-c4ccccc4)nc3cc2Cl)c1 | inactive | 
Cc1ccc(CNC(=O)c2c(O)nc3c(C)cccn3c2=O)cc1 | inactive | 
COc1cccc(CN2CCc3nc(SCC(=O)Nc4ccccc4)[nH]c(=O)c3C2)c1 | inactive | 
Cc1ccccc1CNC(=O)c1ccc(NC(=O)N2CCCCc3ccccc32)cc1 | inactive | 
CCNC(=O)c1cc2n(n1)CCCN(Cc1ccc(C)cc1)C2=O | inactive | 
O=C(c1ccccc1)c1ccc2nc(N3CCCCC3)c3nncn3c2c1 | 20 µM (active) | 
O=C(COC(=O)CSc1nnc(-c2ccc(Cl)cc2)o1)Nc1cc(Cl)cc(Cl)c1 | inactive | 
CCOc1ccc(N(CC)S(=O)(=O)N2CCCC(C(=O)Nc3ccc(C(C)=O)cc3)C2)cc1 (stereo unspecified) | inactive | 
O=C(O)/C=C/c1ccc2c(c1)OCCO2 | 15.8 µM (active) | 
CCOc1ccc(OCC)c(Nc2nc3ccccc3n3nnnc23)c1 | inactive | 
Clc1ccc(C2=CSC3=Nc4cccc5cccc(c45)N23)cc1 | 17.8 µM (active) | 
O=C(CSCc1ccc([N+](=O)[O-])cc1)NCCSCc1ccccc1 | 20 µM (active) | 

Structure (SMILES) | Potency | growth rescue (activation)
Cc1ccc2cccc(NC(=O)C(C)Oc3ccc(C)c(C)c3)c2n1 (stereo unspecified) | inactive | 
O=C(COC(=O)COc1cccc(F)c1)NCC1CCCCC1 | inactive | 
COc1nc(N=C(N)N)nc2c(C)cccc12 | inactive | 
COc1ccccc1CNC(=O)C(Cc1ccccc1)NS(=O)(=O)c1ccc2c(c1)oc(=O)n2C (stereo unspecified) | inactive | 
O=C(CSc1nnc(CNC(=O)c2ccc(F)cc2)o1)Nc1ccc2c(c1)OCO2 | inactive | 
Cc1nnc(SCC(=O)NCc2ccccc2Cl)c2nn(-c3ccccc3)c(C)c12 | inactive | 
COc1cc(NC(=O)CN2CCN(S(=O)(=O)c3ccc(Br)cc3)CC2)cc(OC)c1 | inactive | 
Cc1ccc(-c2ccc(CN3C(C)C(=O)N(Cc4cn(CCC5OCCCO5)nn4)CCS3(=O)=O)cc2)cc1 (stereo unspecified) | inactive | 
Cc1ccccc1NC(=O)Cn1c(=O)n(CCCCC(=O)NCc2ccccc2Cl)c(=O)c2ccccc21 | inactive | 
CCCCCc1ccc(-c2ccc(OCC)cc2)nc1 | 12.6 µM (active) | 
CCOc1ccc(C2=CC(c3ccccc3)n3ncnc3N2)cc1 (stereo unspecified) | 17.8 µM (active) | 
O=C(Nc1ccccc1C(F)(F)F)c1cc(-c2ccc(O)cc2)on1 | 12.6 µM (active) | 
CCC(C)NC(=O)c1cc(Cl)ccc1OC (stereo unspecified) | inactive | 
Cc1cn(C)c(CC(=O)NCc2ccc(Cl)cc2)c1C(=O)O | inactive | 
COc1ccccc1-c1n[nH]c2c1[C@H](C)CC[C@H]2C(C)C | 25.1 µM (active) | 
CCC(C(=O)Nc1cc(OC)ccc1OC)n1c(=O)c(C(F)(F)F)nc2ccccc21 (stereo unspecified) | inactive | 
COc1ccc(C2(Nc3cccc(F)c3)C(=O)c3ccccc3C2=O)cc1 | inactive | 
C=CCn1c(-c2ccc3[nH]c(C)c(C)c3c2)n[nH]c1=S | inactive | 
O=C(NCCc1ccccn1)c1ccc(COc2ccccc2)o1 | inactive | 
Cc1ccc(C(=O)N/N=C\c2cc(Br)c(Br)o2)cn1 | inactive | 
CN=C(c1ccccc1)c1c(C)cccc1C | inactive | 
Cc1onc(-c2ccccc2)c1C(=O)N1CCN(S(=O)(=O)c2ccccc2C(F)(F)F)CC1 | 15.8 µM (active) | 
